IL-1B inflam inh: inflammasome signaling inhibition, IL-1 beta readout | THP-1 LPS/ATP IL-1B secretion, AlphaLISA, 16 h; hits give low values | AID 743279 | activity change, % at 57.5 µM | 4.7% of 360,000 active; in the data active = activity change below about -50%; inconclusive = mostly about -30% to -49%
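THP-1 cells pretreated 1 hr with compounds (up to 57.5 uM final), then stimulated with LPS (250 ng/mL final) plus ATP (1.25 mM final); secreted IL-1B measured by AlphaLISA after 16 hr, decreased signal indicating inhibition.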
HT1080-NT tox: kills 2HG-producing HT-1080-NT fibrosarcoma cells | 1.6% of 360,000 active | Potency, µM (doses to about 46.1 µM), without a hit: top-dose activity, negative = less viability, actives largely listed as cytotoxic | AID 686970 | HT-1080-NT fibrosarcoma viability, CellTiter-Glo ATP luminescence, 48 h;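 note: NT is the 2HG producing partner of a matched IDH1 knockdown line; potency is the fitted concentration of half-maximal effect; 0% = DMSO-treated cells and -100% = media-only wells without cells; nearly all actives have a fitted effect of over 55% in size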
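Toxicity toward the 2HG-producing NT line was scored as %Activity, normalised to DMSO and no-cell wells, from CellTiter-Glo luminescence after 48 hours' treatment.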
TDP1 cell CPT: DT40-hTDP1 cell growth loss with CPT. Potency, µM (titrated, usually from 46.2 µM), for the others: at the top dose activity change, negative = growth inhibition, hits mostly inhibitors. AID 686979. chicken DT40 Tdp1-/-;hTDP1 cells + 20 nM CPT, ATP luminescence, 48 h. 12% of 420,000 active; note: potency is the fitted concentration of half-maximal effect; nearly all actives have a fitted effect of over 55% in size
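Chicken DT40 Tdp1-/- cells stably complemented with human TDP1 were seeded at 400 cells/well in medium containing 20 nM camptothecin, exposed to pin-transferred compounds, and grown at 37 °C for at least 48 hr. Viability was read as ATP luminescence.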
ALOX12 inh: inhibitors of human 12S-lipoxygenase ALOX12; P18054; purified 12hLO, xylenol orange hydroperoxide absorbance; Potency, µM (doses to about 108 µM), for inactives: at the highest dose activity change, negative = inhibition, usual class: inhibitors; 1.1% of 580,000 active; note: potency is the fitted concentration of half-maximal effect
Target sequence (P18054 whole entry, looked up): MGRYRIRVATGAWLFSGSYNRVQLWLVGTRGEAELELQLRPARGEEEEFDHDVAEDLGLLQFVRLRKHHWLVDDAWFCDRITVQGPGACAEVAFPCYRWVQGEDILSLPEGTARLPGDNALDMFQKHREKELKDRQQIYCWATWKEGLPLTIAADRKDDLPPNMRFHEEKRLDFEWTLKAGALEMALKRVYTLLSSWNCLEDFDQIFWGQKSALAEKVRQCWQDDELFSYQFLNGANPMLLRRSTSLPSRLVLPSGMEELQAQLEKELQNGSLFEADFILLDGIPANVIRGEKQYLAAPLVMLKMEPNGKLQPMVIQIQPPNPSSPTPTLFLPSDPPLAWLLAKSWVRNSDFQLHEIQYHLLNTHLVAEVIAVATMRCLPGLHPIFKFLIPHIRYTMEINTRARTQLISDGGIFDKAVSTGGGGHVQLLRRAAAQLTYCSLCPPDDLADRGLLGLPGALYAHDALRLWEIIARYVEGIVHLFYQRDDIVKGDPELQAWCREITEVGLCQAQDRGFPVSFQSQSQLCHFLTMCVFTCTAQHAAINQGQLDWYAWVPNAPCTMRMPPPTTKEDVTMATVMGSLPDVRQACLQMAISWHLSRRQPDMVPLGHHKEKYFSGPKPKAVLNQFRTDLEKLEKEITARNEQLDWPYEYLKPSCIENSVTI
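Hydroperoxide product was detected by ferrous iron/xylenol orange as the 573 to 405 nm absorbance ratio. Arachidonic acid at 40 uM (final) was turned over for 30 min at room temperature by 150 nM human 12hLO, pH 7.0 Hepes buffer, after 15 min compound preincubation.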
DT40 TDP1 no CPT: qHTS for Inhibitors of human tyrosyl-DNA phosphodiesterase 1 (TDP1): qHTS in cells in absence of CPT; AID 686978, 2013; Potency, µM (series often up to 46.2 µM), inactives show top-dose activity change, negative = growth inhibition, hits mostly inhibitors; DT40 Tdp1-/- hTDP1 cells, no CPT, ATP luminescence, 48 h; 15% of 420,000 active; note: potency is the fitted concentration of half-maximal effect; nearly all actives have a fitted effect of over 55% in size
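Seeded 400 DT40-hTDP1 cells/well (vehicle DMSO, no 20 nM CPT); pinned compounds; ≥48 hr at 37 °C; CellTiter-Glo luminescence as viability measure.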
HT1080 IDH1KD tx: HT-1080 IDH1 knockdown cell toxicity (counter line); Potency, µM (doses to about 46.1 µM), for the others: at the highest dose activity, negative = toxicity, most hits filed as cytotoxic; 2% of 360,000 active; AID 686971; HT-1080 IDH1 knockdown viability, ATP luminescence, 48 h;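 note: potency is the fitted concentration of half-maximal effect; 0% = DMSO wells and -100% = cell-free medium wells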
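After a 2 h attachment period, IDH1KD HT-1080 cells took pin-transferred compound for 48 h at 37 °C; ATP-based luminescence after 10 min room-temperature reagent incubation reported viability.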
Numbers without * were called inactive; [ ] = remark or other dose. Many of the other results were omitted from the sample, so hits are more common in it than they were. Unless noted, calls come from the whole dose curve; as a rule, active = well fitted curve in the direction sought with a large enough effect; inconclusive = small, poorly fitted or top-dose-only effect, or another doubt; inactive = no such curve, though single readings can be large; an effect the other way counts as inactive or inconclusive. Unless noted, % is set by controls: 0 for no effect and ±100 for the full control effect.

What do the screens show for `Cc1ccc(C(O)(C(=O)NN)c2ccc(C)cc2)cc1`?
ALOX12 inh: 8%

How did CC(=O)Oc1cccc(C(=O)Nc2ccc(-c3nc4ccccc4o3)cc2)c1 do in these assays?
ALOX12 inh: -26%

How did CCn1cnc2cc(NS(=O)(=O)c3ccc(C)cc3)ccc21 do in these assays?
IL-1B inflam inh: 18; HT1080-NT tox: 5%; TDP1 cell CPT: inconclusive; ALOX12 inh: -24%; DT40 TDP1 no CPT: inconclusive; HT1080 IDH1KD tx: -2%

How did O=C(NCc1cc(C(F)(F)F)cc(C(F)(F)F)c1)C1CC(c2c(Cl)cccc2Cl)=NO1 (stereo not drawn) do in these assays?
IL-1B inflam inh: -50*; HT1080-NT tox: -3%; TDP1 cell CPT: inconclusive; ALOX12 inh: 4%; DT40 TDP1 no CPT: inconclusive; HT1080 IDH1KD tx: -13%

Results for Cc1ccc2c(c1)N(C(=O)CCC(=O)NCCCN1CCC(Cc3ccccc3)CC1)CCO2 ?
IL-1B inflam inh: -28; HT1080-NT tox: inconclusive; TDP1 cell CPT: inconclusive; ALOX12 inh: 2%; DT40 TDP1 no CPT: 18µM*; HT1080 IDH1KD tx: inconclusive

Results for N#Cc1c(SCC(N)=O)nc2c(c1-c1cccs1)CCCC2 ?
ALOX12 inh: -13%

What do the screens show for `N#Cc1ccc(/C=C2\Oc3cc(O)ccc3C2=O)cc1`?
ALOX12 inh: 14%

How did CCc1nnc(NC(=O)CSc2nc3c([nH]c4ccccc43)c(=O)n2-c2cc(C)cc(C)c2)s1 do in these assays?
TDP1 cell CPT: inconclusive; ALOX12 inh: -1%; DT40 TDP1 no CPT: 16µM*

How did CN1CCC(N[C@H]2C[C@@H](Cc3cc(-c4ccccc4)on3)C2(C)C)CC1 do in these assays?
ALOX12 inh: -18%[176 µM]

Results for C/C(=N\Nc1nc2ccccc2[nH]1)c1ccc(Cl)s1 ?
IL-1B inflam inh: -97*; HT1080-NT tox: inconclusive; TDP1 cell CPT: inconclusive; ALOX12 inh: inconclusive; DT40 TDP1 no CPT: 23µM*; HT1080 IDH1KD tx: inconclusive

What do the screens show for `CCn1cc(CNC(=O)c2cc(-c3ccccc3OC)nc3ccccc23)c(C)n1`?
IL-1B inflam inh: -11; HT1080-NT tox: -10%; TDP1 cell CPT: inconclusive; ALOX12 inh: -14%; DT40 TDP1 no CPT: 15µM*; HT1080 IDH1KD tx: -1%

Results for NC(Cc1ccc(C(F)(F)F)cc1)c1csc(Nc2ccc(C(=O)c3ccccc3)cc2)n1 (stereo not drawn) ?
IL-1B inflam inh: -70*; HT1080-NT tox: inconclusive; TDP1 cell CPT: inconclusive; ALOX12 inh: inconclusive; DT40 TDP1 no CPT: inconclusive; HT1080 IDH1KD tx: inconclusive

Results for COc1ccc(NC(=O)C2CCCN(S(=O)(=O)c3cn(C)cn3)C2)cc1Cl (stereo not drawn) ?
TDP1 cell CPT: -28%; ALOX12 inh: -26%; DT40 TDP1 no CPT: -25%

Results for CCOC(=O)c1c(NC(=O)c2ccc(C)cc2)sc2c1CCCCC2 ?
TDP1 cell CPT: 10%; ALOX12 inh: -15%; DT40 TDP1 no CPT: 5%

How did CCOC(=O)c1ccc(NC(=O)Cc2noc3ccc(C)cc23)cc1 do in these assays?
TDP1 cell CPT: 21µM*; ALOX12 inh: 6%; DT40 TDP1 no CPT: inconclusive

How did Cc1ccc(C)c(/C=N/NC(=S)NC(C)C)c1 do in these assays?
IL-1B inflam inh: 5; HT1080-NT tox: 26%; TDP1 cell CPT: 5.8µM*; ALOX12 inh: -28%; DT40 TDP1 no CPT: 5.8µM*; HT1080 IDH1KD tx: 19%

Results for CC(=O)Nc1cc(-c2ccccc2)cn2c(-c3ccc(F)c(Cl)c3)cnc12 ?
IL-1B inflam inh: -12; HT1080-NT tox: -1%; TDP1 cell CPT: 23µM*; ALOX12 inh: inconclusive; DT40 TDP1 no CPT: inconclusive; HT1080 IDH1KD tx: inconclusive

What do the screens show for `CCOc1ccccc1N1CCN(C(=O)c2cc(C)oc2C)CC1`?
IL-1B inflam inh: -9; HT1080-NT tox: -3%[9.24 µM]; TDP1 cell CPT: 18µM*; ALOX12 inh: 1%; DT40 TDP1 no CPT: 23µM*; HT1080 IDH1KD tx: inconclusive

What do the screens show for `Cc1onc(-c2ccccc2)c1-c1nnc(CSc2nnnn2C2CCCCC2)o1`?
ALOX12 inh: 7%

How did Cc1nn2c(c1-c1cccnc1N1CCOCC1)N(CC1CCOCC1)CCC2 do in these assays?
ALOX12 inh: -25%[176 µM]

How did CCCCCc1ccc(-c2ccc(C3CCC(CCC)C(C)C3)cc2)nc1 (stereo not drawn) do in these assays?
ALOX12 inh: 11%

How did COc1cccc(C(Nc2ncc(C(F)(F)F)cc2Cl)c2nccn2C)c1 (stereo not drawn) do in these assays?
ALOX12 inh: 15%

How did COc1ccc(C(C(=O)NC2CCCC2)n2c(Cc3cc(F)cc(F)c3)nc3ccccc32)cc1 (stereo not drawn) do in these assays?
IL-1B inflam inh: inconclusive; HT1080-NT tox: inconclusive; TDP1 cell CPT: inconclusive; ALOX12 inh: 18%; DT40 TDP1 no CPT: inconclusive; HT1080 IDH1KD tx: -10%

What do the screens show for `Cc1ccc2[nH]c3c(N4CCc5ccccc5C4)ncnc3c2c1`?
IL-1B inflam inh: -83*; HT1080-NT tox: 21µM*; TDP1 cell CPT: 2.9µM*; ALOX12 inh: -18%; DT40 TDP1 no CPT: 3.7µM*; HT1080 IDH1KD tx: -8%

Results for CC(=O)O[C@]1(C(C)=O)CC[C@H]2[C@@H]3C=C(Cl)C4=CC(=O)CC[C@]4(C)[C@H]3CC[C@@]21C ?
IL-1B inflam inh: -17; HT1080-NT tox: 6%; TDP1 cell CPT: inconclusive; ALOX12 inh: -6%; DT40 TDP1 no CPT: 21µM*; HT1080 IDH1KD tx: -19%

How did O=C(/C=C/c1ccccc1)CCN1CCCCC1 do in these assays?
IL-1B inflam inh: -90*; HT1080-NT tox: inconclusive; TDP1 cell CPT: 1.2µM*; ALOX12 inh: inconclusive; DT40 TDP1 no CPT: 0.92µM*; HT1080 IDH1KD tx: inconclusive

What do the screens show for `CCOc1ccccc1C1NC(=O)NC(C)=C1C(=O)OC1CCCC1C` (stereo not drawn)?
IL-1B inflam inh: -3; HT1080-NT tox: 0%; TDP1 cell CPT: -26%; ALOX12 inh: 0%; DT40 TDP1 no CPT: inconclusive; HT1080 IDH1KD tx: -8%

What do the screens show for `CCCN(CC(=O)NC(=O)Nc1ccc(C)c(C)c1)Cc1nnc(-c2cccs2)o1`?
ALOX12 inh: 2%

How did COc1ccc([C@H]2CC(=O)C=C(c3ccc4[nH]ccc4c3)C2)cc1OC do in these assays?
IL-1B inflam inh: -1; HT1080-NT tox: -10%; TDP1 cell CPT: inconclusive; ALOX12 inh: inconclusive; DT40 TDP1 no CPT: inconclusive; HT1080 IDH1KD tx: -1%

Results for CCOc1ccc(CCNc2ccc3nnc(-c4ccccc4)n3n2)cc1OCC ?
IL-1B inflam inh: 31; HT1080-NT tox: 16%; TDP1 cell CPT: 16µM*; ALOX12 inh: -1%; DT40 TDP1 no CPT: inconclusive; HT1080 IDH1KD tx: 6%

Results for COc1cc(/C=N/NC(=O)c2cc(-c3ccccc3)nc3ccccc23)cc(OC)c1O ?
IL-1B inflam inh: 29; HT1080-NT tox: -2%; TDP1 cell CPT: inconclusive; ALOX12 inh: -11%; DT40 TDP1 no CPT: inconclusive; HT1080 IDH1KD tx: 3%
